# In PubChem BioAssay (NCI):
# Compounds without any hit were thinned out: in the full panel of roughly 83,000, 20% have a hit.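 Compound tested at a single concentration for 48 hours in 96-well plates; a percent growth value below 10 was scored as active.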 Unmarked numbers belong to inactive results. The source made the active and inactive calls.
# Key:
# Assay in all cases: NCI-60 one-dose screen, 48 h (100 = growth as untreated, 0 = no growth, -100 = all killed)
# Details in all cases: 10 µM unless noted
# NCI-H23 lung = system: NCI-H23 lung
# NCI-H226 lung = system: NCI-H226 lung
# NCI-H322M lung = system: NCI-H322M lung
# HOP-62 NSCLC = system: HOP-62 NSCLC
# NCI-H460 lung = system: NCI-H460 lung
# HOP-92 NSCLC = system: HOP-92 NSCLC
# NCI-H522 lung = system: NCI-H522 lung
# A549/ATCC NSCLC = system: A549/ATCC NSCLC
# 786-0 renal = system: 786-0 renal
# COLO 205 colon = system: COLO 205 colon
# DU-145 prostate = system: DU-145 prostate
# K-562 leukemia = system: K-562 leukemia
# MALME-3M melanoma = system: MALME-3M melanoma
# MDA-MB-231 breast = system: MDA-MB-231 breast
# RXF 393 renal = system: RXF 393 renal
# SF-268 CNS = system: SF-268 CNS
# SF-295 CNS = system: SF-295 CNS
# SF-539 CNS = system: SF-539 CNS
# UACC-257 melanoma = system: UACC-257 melanoma
# M14 melanoma = system: M14 melanoma
Compound,growth (NCI-H23 lung),growth (NCI-H226 lung),growth (NCI-H322M lung),growth (HOP-62 NSCLC),growth (NCI-H460 lung),growth (HOP-92 NSCLC),growth (NCI-H522 lung),growth (A549/ATCC NSCLC),growth (786-0 renal),growth (COLO 205 colon),growth (DU-145 prostate),growth (K-562 leukemia),growth (MALME-3M melanoma),growth (MDA-MB-231 breast),growth (RXF 393 renal),growth (SF-268 CNS),growth (SF-295 CNS),growth (SF-539 CNS),growth (UACC-257 melanoma),growth (M14 melanoma)
O=c1ccc(N=Nc2ccc([N+](=O)[O-])cc2)ccc1O,2.17% (active),16.6%,17.6%,33%,17.8%,47.5%,14%,31.5%,42.3%,16.7%,38.4%,13.7%,22.9%,13.9%,46%,23.2%,12.6%,16.7%,21.9%,44.6%
COc1cc(CCC[P+](c2ccccc2)(c2ccccc2)c2ccccc2)c(OC)c2c1OCO2,19.3%,55.3%,85.3%,18.9%,31.8%,11.3%,6.02% (active),43.7%,31.2%,-35.6% (active),28.5%,14.4%,3.07% (active),-0.787% (active),64.3%,13%,66.9%,46.9%,5.75% (active),17.4%
COc1ccc(OC)c(/C=C/C(=O)N/N=C/c2ccc(Cl)cc2)c1,34.8%,73.1%,41.3%,37.9%,5.19% (active),77.7%,-36.2% (active),27.8%,16.7%,-48.9% (active),14.8%,14%,54.1%,28.1%,-19.8% (active),33.2%,31.8%,-43.2% (active),53%,-34.4% (active)
Nc1ccccc1-c1cc2c(c3c1[nH]c1ccccc13)CCCCC2,90.5%,117%,99%,105%,97.2%,105%,84.8%,95.8%,89.3%,101%,102%,98%,117%,90.3%,113%,97.2%,103%,116%,105%,92.5%
Cc1ccc(-c2cnc3sc(C(=O)NCCc4ccccc4)c(C)n23)cc1,95.4%,78.6%,91.6%,89.1%,102%,91.1%,91.7%,109%,97.7%,116%,99.1%,93.9%,95.5%,79.1%,99.1%,86.7%,104%,96.6%,120%,91.9%
CCOC(=O)c1c(C)nc2c(c1N)CC(=O)N2Cc1ccc(F)cc1,99.8%,90.8%,107%,82.1%,99.7%,71.5%,63.7%,90.8%,98.3%,103%,100%,93.3%,116%,97.9%,101%,96.4%,95.3%,92.9%,96%,94.8%
COc1cc(C(=O)N2N=C(c3ccc(S(C)(=O)=O)cc3)CC2c2ccco2)cc(OC)c1OC (stereo not given),76.9%,77.4%,95%,67.3%,58.2%,39.8%,11.9%,58.2%,75.1%,69.8%,82.5%,73.2%,61.7%,66.4%,66.4%,87.6%,42.9%,79.1%,80.6%,65.2%
CCCCCCCCCCCCCCCCCC1OCC(COC(=O)O[C@]2(CC)C(=O)OCc3c2cc2n(c3=O)Cc3cc4ccccc4nc3-2)O1 (stereo not given in full),75.4%,75.4%,101%,53%,31.4%,92.6%,82.6%,78.5%,86.7%,79.3%,76%,88.4%,101%,93.1%,89.4%,45.7%,23.4%,68.1%,95.9%,75.3%
